Measurements: PubChem BioAssay
Active and inactive are the calls of the source.

Columns and labels:
[1] = test system: PRMT1 (protein arginine N-methyltransferase 1); experiment: PRMT1 binders on small-molecule microarrays, primary screen, biochemical, small-molecule microarray, 635 nm fluorescence (AID 1088); conditions: small-molecule microarray binding, higher = more signal;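 further: binding of Prmt1 protein to compounds spotted on small-molecule microarray slides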
[2] = yeast growth modulation, basal conditions, primary screen, YJM789 clinical isolate, OD600, 24 h (AID 1089);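 further: growth of clinical yeast isolate S. cerevisiae YJM 789 seeded 1000 cells per well; test concentration not given here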; conditions: S. cerevisiae YJM789 growth, higher = more signal, called active from +8 up or from −8 down
[3] = fission yeast growth modulation, primary screen, strain 972, OD600, 24 h, no modulator (AID 1090);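 further: basal condition with compound alone and no growth modifier present; test concentration not given here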; conditions: S. pombe 972 growth, higher = more signal, called active from +8 up or from −8 down
[4] = S. cerevisiae growth modulation with rapamycin, primary screen, strain BY4716, OD600, 96 h (AID 1091); conditions: higher = more signal, called active from +8 up or from −8 down; further: test concentration not given here
[5] = biological target: Torsin-1A-interacting protein 2 (Homo sapiens) (UniProt Q8NFQ8); experiment: LULL1 binders on small-molecule microarray, primary screen, cell lysate, human LULL1 lysate, 635/667 nm fluorescence (AID 1092); conditions: hLULL1 lysate binding, 635 nm fluorescence, higher = more signal;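 further: probe is lysate of COS7 cells overexpressing human LULL1; score merges per-feature 667 nm fluorescence with signal-to-noise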
Torsin-1A-interacting protein 2 (Homo sapiens), sequence (Q8NFQ8 whole entry, looked up): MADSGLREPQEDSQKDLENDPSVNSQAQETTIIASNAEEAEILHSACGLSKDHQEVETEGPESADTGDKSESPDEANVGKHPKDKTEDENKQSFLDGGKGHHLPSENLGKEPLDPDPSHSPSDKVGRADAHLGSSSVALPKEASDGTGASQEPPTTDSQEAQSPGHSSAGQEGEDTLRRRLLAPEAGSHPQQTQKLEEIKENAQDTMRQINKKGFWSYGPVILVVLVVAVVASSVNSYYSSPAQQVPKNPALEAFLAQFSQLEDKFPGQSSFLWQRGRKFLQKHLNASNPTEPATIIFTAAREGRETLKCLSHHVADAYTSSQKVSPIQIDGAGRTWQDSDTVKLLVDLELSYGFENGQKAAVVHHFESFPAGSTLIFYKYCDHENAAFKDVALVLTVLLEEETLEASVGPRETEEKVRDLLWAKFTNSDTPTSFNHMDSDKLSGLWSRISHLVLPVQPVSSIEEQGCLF

[6] = E. coli growth modulation, two-sided OD650, primary screen, E. coli filamentation project, strain DRC41, 24 h (AID 1093); conditions: OD650, 24 h, higher = more signal, called active from +8 up or from −8 down;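 further: MC1000 strain lacking acrAB efflux and sulA so SOS filamentation is blocked; test concentration not given here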
[7] = small-molecule microarray binders of probe aLefty2, primary screen, biochemical, biotinylated probe, 635/667 nm fluorescence (AID 1094); conditions: higher = more signal;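 further: score merges spot fluorescence near 667 nm with spot signal-to-noise ratio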
[8] = test system: Noggin (protein binding on small-molecule microarray); experiment: Noggin binders on small-molecule microarray, primary screen, biochemical, 635/667 nm fluorescence (AID 1095); conditions: 635 nm fluorescence, higher = more signal;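 further: score merges 667 nm feature fluorescence with signal to noise over triplicate slides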
[9] = biological target: Neurogenic locus notch homolog protein 3 (Homo sapiens) (UniProt Q9UM47); experiment: NOTCH3 binders on small-molecule microarray, primary screen, biochemical, 635/667 nm fluorescence (AID 1096); conditions: NOTCH3 binding, 635 nm fluorescence, higher = more signal
Neurogenic locus notch homolog protein 3 (Homo sapiens), sequence (Q9UM47 whole entry, looked up): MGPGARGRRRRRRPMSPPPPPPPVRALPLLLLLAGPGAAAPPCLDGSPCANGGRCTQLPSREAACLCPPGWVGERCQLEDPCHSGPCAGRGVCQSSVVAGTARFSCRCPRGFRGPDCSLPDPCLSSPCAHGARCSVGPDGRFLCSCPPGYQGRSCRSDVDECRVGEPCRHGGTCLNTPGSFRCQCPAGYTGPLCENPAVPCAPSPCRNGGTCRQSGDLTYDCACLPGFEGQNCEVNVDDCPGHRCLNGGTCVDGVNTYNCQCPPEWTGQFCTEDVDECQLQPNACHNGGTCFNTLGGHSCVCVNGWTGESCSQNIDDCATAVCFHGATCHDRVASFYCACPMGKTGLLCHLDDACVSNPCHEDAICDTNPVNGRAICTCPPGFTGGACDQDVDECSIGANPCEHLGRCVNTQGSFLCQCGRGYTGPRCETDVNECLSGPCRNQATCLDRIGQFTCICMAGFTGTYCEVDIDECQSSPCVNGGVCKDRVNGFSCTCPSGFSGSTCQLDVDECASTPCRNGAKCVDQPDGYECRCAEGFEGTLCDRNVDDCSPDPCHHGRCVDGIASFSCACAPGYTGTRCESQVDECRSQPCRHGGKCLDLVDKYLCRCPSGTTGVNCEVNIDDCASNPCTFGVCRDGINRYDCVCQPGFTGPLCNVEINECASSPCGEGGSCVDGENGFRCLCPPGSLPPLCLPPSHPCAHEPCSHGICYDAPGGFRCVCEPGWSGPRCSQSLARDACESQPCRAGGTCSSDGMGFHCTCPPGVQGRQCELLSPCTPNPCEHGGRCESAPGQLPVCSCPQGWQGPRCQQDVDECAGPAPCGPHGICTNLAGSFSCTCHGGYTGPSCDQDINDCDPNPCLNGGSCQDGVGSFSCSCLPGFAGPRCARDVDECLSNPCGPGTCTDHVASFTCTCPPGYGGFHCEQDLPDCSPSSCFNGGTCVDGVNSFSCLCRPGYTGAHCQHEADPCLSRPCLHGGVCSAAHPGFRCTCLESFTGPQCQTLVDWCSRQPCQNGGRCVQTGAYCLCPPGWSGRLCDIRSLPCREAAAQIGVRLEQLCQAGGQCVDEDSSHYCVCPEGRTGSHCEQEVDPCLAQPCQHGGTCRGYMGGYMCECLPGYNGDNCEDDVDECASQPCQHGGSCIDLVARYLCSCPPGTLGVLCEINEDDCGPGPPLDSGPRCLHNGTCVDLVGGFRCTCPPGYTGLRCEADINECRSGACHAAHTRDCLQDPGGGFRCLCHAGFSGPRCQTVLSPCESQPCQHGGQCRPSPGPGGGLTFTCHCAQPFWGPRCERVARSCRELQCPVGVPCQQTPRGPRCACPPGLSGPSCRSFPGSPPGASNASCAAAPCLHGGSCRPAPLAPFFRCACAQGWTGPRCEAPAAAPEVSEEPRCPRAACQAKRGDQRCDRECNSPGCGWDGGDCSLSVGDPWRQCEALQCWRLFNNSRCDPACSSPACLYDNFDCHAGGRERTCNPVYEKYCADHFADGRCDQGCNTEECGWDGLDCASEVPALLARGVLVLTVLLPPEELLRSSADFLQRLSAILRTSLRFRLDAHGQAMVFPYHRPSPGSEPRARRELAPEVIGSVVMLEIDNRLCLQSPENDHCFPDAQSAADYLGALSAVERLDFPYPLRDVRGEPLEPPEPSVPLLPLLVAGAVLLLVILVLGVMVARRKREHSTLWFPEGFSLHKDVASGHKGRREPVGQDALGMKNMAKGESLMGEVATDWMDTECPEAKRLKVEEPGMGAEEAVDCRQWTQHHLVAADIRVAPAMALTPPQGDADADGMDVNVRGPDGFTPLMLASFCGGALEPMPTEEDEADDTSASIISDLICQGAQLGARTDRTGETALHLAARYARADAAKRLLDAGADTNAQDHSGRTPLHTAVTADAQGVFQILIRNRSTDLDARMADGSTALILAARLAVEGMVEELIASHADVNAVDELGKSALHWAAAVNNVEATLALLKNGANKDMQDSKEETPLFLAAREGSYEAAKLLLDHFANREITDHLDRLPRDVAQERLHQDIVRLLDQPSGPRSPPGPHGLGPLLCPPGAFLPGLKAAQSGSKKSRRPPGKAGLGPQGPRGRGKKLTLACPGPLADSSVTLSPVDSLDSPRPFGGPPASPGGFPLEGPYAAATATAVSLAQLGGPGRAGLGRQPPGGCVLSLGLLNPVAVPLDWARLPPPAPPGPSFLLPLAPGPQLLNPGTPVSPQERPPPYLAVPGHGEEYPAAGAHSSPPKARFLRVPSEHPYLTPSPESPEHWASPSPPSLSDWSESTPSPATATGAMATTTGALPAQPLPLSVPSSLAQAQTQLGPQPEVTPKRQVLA

[10] = small-molecule microarray binders of probe aEGFR, primary screen, biochemical, biotinylated probe, 635/667 nm fluorescence (AID 1097); conditions: higher = more signal;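 further: probe is a biotinylated anti-EGFR antibody binding compounds printed on slides; score combines fluorescence near 667 nm and signal to noise of each spot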

SMILES	composite z-score [1]	z-score [2]	z-score [3]	z-score [4]	composite z-score [5]	z-score [6]	composite z-score [7]	composite z-score [8]	composite z-score [9]	composite z-score [10]
CCCCCC1=C2CNC(CCC)(C(=O)OC)C=C2C(C)C1=O (stereo not given)	-0.523	0.0131 (inactive)	0.277 (inactive)	0.573 (inactive)	2.13	-0.48 (inactive)	0.0943	-0.236	0.358	0.189
O=C1[C@H]2C=C(Br)[C@H](C[C@@H]2c2ccccc2)[C@@]12CO2	0.366	-0.703 (inactive)	-14.7 (active)	-0.973 (inactive)	0.328	-0.779 (inactive)	-0.172	1.36	0.412	-0.156
CC(C)(C)OC(=O)CC[C@@]1(C(N)=O)N=C(c2ccc(OCCCO)cc2)O[C@@H]1c1ccccc1	1.57	-0.145 (inactive)	-0.589 (inactive)	-0.399 (inactive)	3.17	-0.511 (inactive)	0.0917	0.392	0.79	0.106
C=CC[C@@]1(C(N)=O)N=C(c2ccc(OCCCO)cc2)O[C@@H]1c1ccccc1CN=[N+]=[N-]	0.867	-0.884 (inactive)	-0.398 (inactive)	-0.512 (inactive)	3.77	0.0086 (inactive)	0.444	0.174	0.638	0.0651
C=C(CCCC)C(=O)CC[C@H](OC(=O)c1cccnc1)c1ccccc1OCCO	0.449	-2.23 (inactive)	-2.01 (inactive)	-1.34 (inactive)	-0.0709	0.576 (inactive)	-0.19	0.282	0.214	-0.0656
COc1ccc(C(O)C2C=CC3C(=O)N(c4ccccc4)C(=O)C3N2Nc2ccccc2F)cc1OCc1ccccc1 (stereo not given)	0.946	-0.306 (inactive)	0.754 (inactive)	1 (inactive)	2.94	-0.994 (inactive)	0.312	-0.0436	0.386	0.308
COC(=O)c1c(CC[C@@H](CO)NC(=O)N2CCC[C@H]2Cn2cc(-c3ccccn3)nn2)oc(C(C)=O)c1C(=O)OC	0.986	-0.833 (inactive)	0.195 (inactive)	-1.46 (inactive)	3.03	1.25 (inactive)	-0.155	0.81	-0.126	-0.13
CCCCN1CC=CC23O[C@@H]4/C=C\CCC(C)OC(=O)C4[C@H]2C(=O)N(CCCCCO)[C@@H]3C1=O (stereo not given in full)	0.445	-0.402 (inactive)	-0.831 (inactive)	-0.868 (inactive)	1.72	0.0029 (inactive)	-0.205	-0.976	-0.292	-0.227
COCCOC(=O)N1C(=O)[C@@]2(c3cc(C#CCCO)ccc31)[C@H](C(=O)N1CCc3cc(OC)c(OC)cc3C1)[C@H]1C(=O)O[C@H](c3ccccc3)[C@H](c3ccccc3)N1[C@@H]2c1ccc(O)cc1	1.54	1.42 (inactive)	0.0725 (inactive)	1.8 (inactive)	2.55	0.199 (inactive)	0.0262	1.07	1.08	-0.0191
C=CCOC(=O)[C@H]1[C@@H]2C(=O)O[C@@H](c3ccccc3)[C@@H](c3ccccc3)N2[C@@H](c2ccc(OCCOC(=O)[C@H]3C[C@H]4C(=O)N5CCC[C@H]5C(=O)N4[C@H]3c3ccc(O)cc3)cc2)[C@]12C(=O)Nc1ccccc12	1.54	1.31 (inactive)	0.998 (inactive)	3.27 (inactive)	3.03	-0.92 (inactive)	0.0292	0.744	0.938	0.127
O=C1c2ccccc2[C@@]2(Cc3ccccc3N(CC(F)(F)F)C2=O)[C@H](c2ccc(CO)cc2)N1Cc1ccccc1Cl	1.22	-0.146 (inactive)	-0.172 (inactive)	-1.62 (inactive)	-0.0577	0.0194 (inactive)	-0.159	0.476	-0.0169	-0.118
COC(=O)C(CC#Cc1ccc2c(c1)[C@]1(C(=O)N2)[C@H](C(=O)O)[C@H]2C(=O)O[C@H](c3ccccc3)[C@H](c3ccccc3)N2[C@@H]1c1ccc(O)cc1)C(=O)OC	0.615	1.06 (inactive)	0.819 (inactive)	-0.567 (inactive)	2.12	-0.913 (inactive)	-0.188	-0.868	-0.608	-0.0514
O=C1C[C@]2(c3ccc([N+](=O)[O-])cc3)C(=O)N(CCN3CCOCC3)c3cc(CO)ccc3[C@H]2N1C1CCCCC1	1.47	-0.87 (inactive)	0.0365 (inactive)	-1.6 (inactive)	1.1	0.668 (inactive)	-0.0668	-0.283	-0.188	-0.112
C#CCN(CC=C(C)C)[C@H](CO)c1ccccc1	0.489	-0.319 (inactive)	-4.47 (inactive)	-1.92 (inactive)	0.0196	0.333 (inactive)	-0.0518	0.223	0.109	-0.0814
